Reference: PubChem BioAssay AID686971 (National Center for Advancing Translational Sciences (NCATS), 2013)
In all, about 360,000 compounds went through this assay and about 7,500 (2.1%) were called active. Entries that show only a call come without a potency. Inconclusive results (about 8%) are left out. This is one part of a sample in which actives are shown more often than they occur. Calls come from the whole dose curve; as a rule, active = well fitted cell-killing curve with a large enough effect; inconclusive = small, poorly fitted or top-dose-only effect, or effect the other way, or another doubt; inactive = no such curve, though single readings can be large or run the other way.

assay: qHTS for induction of synthetic lethality in tumor cells producing 2HG: qHTS for the HT-1080-IDH1KD cell line; conditions: HT-1080 IDH1 knockdown viability, ATP luminescence, 48 h; series mostly up to 46.1 µM
Procedure, shortened: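 Assay cells: HT-1080 with IDH1 knockdown, 750 per well, RPMI/5% FBS. Exposure: 48 h at 37 °C following 2 h pre-incubation. Read: CellTiter-Glo luminescence; fitted concentration-response, curve class assigned.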
Potency is the fitted concentration of half-maximal effect.

Row | SMILES | Potency
1 | O=C(O)c1ccc(NC(=O)c2cn(-c3ccccc3)nc2-c2ccc(Cl)cc2)cc1 | 20.6 µM (active)
2 | O=C(Nc1ccc2c(c1)OCCO2)c1ccoc1 | inactive
3 | Clc1ccc(-c2cccc3nccn23)cc1 | inactive
4 | CC(=O)Nc1ccc(S(=O)(=O)N(C)c2nc3ccccc3nc2Cl)cc1 | inactive
5 | CC(OC(=O)c1cccnc1Cl)C(=O)NC1CCCCC1 (stereo unspecified) | inactive
6 | NC(=O)CSc1nnc(-c2cccc(S(=O)(=O)N3CCOCC3)c2)o1 | inactive
7 | CCC(=C/c1sc2ccc3ccccc3c2[n+]1C)/C=C1\Sc2ccc3ccccc3c2N1C | 5.17 µM (active)
8 | O=C(NC1=CC(=O)c2ccccc2C1=O)c1ccccc1 | 7.31 µM (active)
9 | NC(=O)Cn1cc(/C=N\NS(=O)(=O)c2ccccc2)c2ccccc21 | inactive
10 | S=C(Nc1ccc(Br)cc1Cl)NC1CCN(Cc2ccccc2)CC1 | 20.6 µM (active)
11 | CCCNC(=O)C1(C)CCN1C(=O)C1(c2ccccc2)CC1 (stereo unspecified) | inactive
12 | C[C@H]1NS(=O)(=O)c2cc(Cl)ccc2O[C@@H]1c1ccccc1 | inactive
13 | COc1ccccc1NC(=O)C1=C(C)Nc2nc3ccccc3n2C1c1cccs1 (stereo unspecified) | 5.17 µM (active)
14 | O=S1(=O)CC(N2CCN(Cc3ccccc3F)CC2)CN1Cc1cn(Cc2ccccc2)nn1 (stereo unspecified) | inactive
15 | CCc1ccccc1OCC(=O)Nc1nnc(C2CC2)s1 | inactive
16 | O=S(=O)(NCc1cccnc1)c1ccc(Br)s1 | inactive
17 | CSc1ncnc2c1ncn2CCCNCC(C)c1ccccc1 (stereo unspecified) | inactive
18 | CCCCn1nnnc1C(c1cc2ccccc2o1)N(C)Cc1ccc(Cl)c(Cl)c1 (stereo unspecified) | inactive
19 | COC(=O)Cn1cc(/C=C/[N+](=O)[O-])c2ccccc21 | 23.1 µM (active)
20 | O=S(=O)(O)c1nc2ccccc2n1Cc1ccc(Cl)cc1Cl | inactive
21 | CCOC(=O)/C(C#N)=C/c1cn(CCC(=O)O)nc1-c1ccc(Br)cc1 | inactive
22 | Cn1c(=O)c([N+](=O)[O-])c(Oc2ccccc2)c2ccccc21 | 23.1 µM (active)
23 | Cc1nc(C(F)(F)F)ccc1C(=O)N1CCC1(C)C(=O)NS(=O)(=O)c1ccccc1Cl (stereo unspecified) | inactive
24 | c1ccc(C(c2ccccc2)N2CCN(Cc3nnnn3C3CCCCC3)CC2)cc1 | inactive
25 | CC1=C(C(=O)Nc2cccc(C(=O)NCC(C)c3ccccc3)c2)SCCO1 (stereo unspecified) | inactive
26 | Cc1cccc(CN2CCC(CNC(=O)Nc3ccc(F)c(Cl)c3)CC2)c1 | 14.6 µM (active)

Row | SMILES | Potency
27 | O=C(Nc1ccc2nc3n(c(=O)c2c1)CCCC3)c1ccc(Cl)nc1 | inactive
28 | CSc1nnc(NC(=O)c2nc(S(=O)(=O)Cc3ccc(C)cc3)ncc2Cl)s1 | 6.51 µM (active)
29 | Cc1ccc(-c2nc(-c3ccncc3)no2)c(C)c1 | inactive
30 | O=C(NN=Cc1ccc2c(c1)CCC2)c1ccccc1O | inactive
31 | CSc1ccc(CN2CCC2(C)C(=O)Nc2ccc(C)c(O)c2)cc1 (stereo unspecified) | inactive
32 | CCC1NC(=O)c2cccnc2-n2c1nc1ccc(C)cc1c2=O (stereo unspecified) | inactive
33 | O=C(C1CCCO1)N1CCN(C(=O)C23CC4CC(CC(C4)C2)C3)CC1 (stereo unspecified) | inactive
34 | C=CCNc1nc(N)c([N+](=O)[O-])c(NC2CCCCC2)n1 | inactive
35 | O=C(NC(Nc1nc2ccc([N+](=O)[O-])cc2s1)(C(F)(F)F)C(F)(F)F)c1ccccc1 | 5.17 µM (active)
36 | Cc1ccc(C)c(NC(=S)NNC(=O)c2csc(C)c2)c1 | inactive
37 | CS(=O)(=O)Nc1cccc(C2=NN(C(=O)c3cccc(F)c3)C(c3cccs3)C2)c1 (stereo unspecified) | inactive
38 | Cc1occc1C(=O)NNC(=S)NCC(C)C | inactive
39 | O=C(Cc1ccc(-c2ccccc2)cc1)NC(c1ccccc1)c1ccccc1 | inactive
40 | CC1(C)OC(=O)C2=C(CC(c3ccccc3)OC2CCc2ccccc2)O1 (stereo unspecified) | inactive
41 | C[C@@H]1CC2=C(C(=O)OC(C)(C)O2)[C@@H](C2CC2)O1 | inactive
42 | Cc1ccc(S(=O)(=O)C2(S(=O)(=O)c3ccc(C)cc3)CCCC2)cc1 | 11.6 µM (active)
43 | COc1c(C)cc(C(O)c2ncc(-c3cccc(C(F)(F)F)c3)[nH]2)cc1C (stereo unspecified) | inactive
44 | O=C(c1ccc2c(=O)n(Cc3ccco3)c(=S)[nH]c2c1)N1CCCC1 | inactive
45 | Cc1oc2c(c1C(=O)N1CCOCC1)C(=O)c1ccccc1C2=O | 9.2 µM (active)
46 | COC(=O)C1=C(Nc2ccc(OC)cc2)C=C(C)C(C(=O)OC)C1c1ccc(C)cc1 (stereo unspecified) | inactive
47 | COc1ccc(C(=O)Nc2ccccc2C(=O)N/N=C/c2ccc(O)c(OC)c2)cc1 | 6.51 µM (active)
48 | CC1(C(=O)NS(=O)(=O)Cc2cccc(Cl)c2)CCN1C(=O)Cc1ccccc1 (stereo unspecified) | inactive
49 | COc1ccc(-c2cc(C(=O)NCCCN3CCOCC3)no2)cc1 | inactive
50 | N#CCCC(C#N)(c1cccnc1)N1CCOCC1 (stereo unspecified) | inactive
51 | CN(Cc1ccccc1)C(=O)[C@@H]1CCCN1C(=O)[C@@H]1CCCN1C(=O)c1c(F)cccc1F | inactive
52 | CN(Cc1ccccc1)CC(O)COc1ccc(CNCc2cc3ccccc3s2)cc1 (stereo unspecified) | 20.6 µM (active)

Row | SMILES | Potency
53 | CCCS(=O)(=O)NC(=O)C1(C)CCCN(C(=O)c2cccs2)C1 (stereo unspecified) | inactive
54 | Cc1ccc(-n2ncc3c2CCCC3NC(=O)c2cnccn2)cc1C (stereo unspecified) | inactive
55 | CCOc1ccc(NS(=O)(=O)c2ccc(C(=O)NCC3CCCO3)cc2)cc1 (stereo unspecified) | inactive
56 | CC(=O)Nc1cccc(Nc2ccc(C#N)cc2)c1 | inactive
57 | CCc1c(N=O)c(-c2ccccc2)n(O)[n+]1[O-] | inactive
58 | COc1ccc(CN2CCC(n3nccc3NC(=O)CCCc3ccccc3)CC2)cc1C | 18.4 µM (active)
59 | CCOc1ccc(CCN2C(=O)C(=O)N([C@@H](Cc3ccc(O)cc3)CN3CCC[C@H]3CN3C(=O)C(=O)NC[C@@H]3CC(C)C)C[C@@H]2Cc2ccccc2)cc1 | inactive
60 | CC1(c2cccc(N)c2)OCCO1 | inactive
61 | Cc1ccc(Cc2cnc(N)s2)o1 | inactive
62 | CN(C)CCOc1ccc(Cl)cc1C(C)(C)C | inactive
63 | CSc1nc(-c2ccccc2)nc(C(Cl)Cl)n1 | 18.4 µM (active)
64 | CCOc1cc(/C=N/NC(=O)c2ccncc2)cc(Br)c1O | inactive
65 | O=C(O)C1=C(C(=O)O)C2CCC1C2 | inactive
66 | CCCCn1nnnc1C1(C)CCC(=O)N1Cc1ccc(OC)c(OC)c1 (stereo unspecified) | inactive
67 | Nc1nonc1-n1nnc(C(=O)N/N=C\c2ccncc2)c1CN1CCCCC1 | inactive
68 | Cc1ccc(S(=O)(=O)Oc2ccc(/C=N/NC(=O)c3ccncc3)cc2)cc1 | inactive
69 | COc1ccccc1Cc1c(-c2ccc(Cl)cc2)nc2c3ccccc3ccn12 | inactive
70 | Cc1ccc(S(=O)(=O)N2C[C@H]3C(=O)C[C@@H](c4cccc5ccccc45)N(S(=O)(=O)c4ccc(C)cc4)[C@H]3C[C@H]2c2ccc(Cl)cc2)cc1 | inactive
71 | COCC1CCCCN1C(=O)c1cc(COc2ccc(C)c(C)c2)on1 (stereo unspecified) | inactive
72 | Fc1cccc(Cc2c(-c3ccc(Cl)cc3)nc3ccc(Cl)cn23)c1 | inactive
73 | Cc1ccc(S(=O)(=O)N2CCN(CC(=O)N/N=C/c3cc([N+](=O)[O-])ccc3Cl)CC2)cc1 | inactive
74 | Cc1cc(Br)cn2c(Cc3ccsc3)c(-c3ccc(C#N)cc3)nc12 | inactive
75 | COc1ccc(S(=O)(=O)N2CCCCC2c2cc(C(=O)NCc3ccc(F)cc3)no2)cc1 (stereo unspecified) | inactive
76 | O=C(Nc1ccc(Cl)cc1)N1CCc2[nH]c3ccccc3c2C1 | inactive
77 | O=C(NCCC1CCCCN1S(=O)(=O)c1ccc(F)cc1)C(=O)NC1CC1 (stereo unspecified) | inactive
78 | O=[N+]([O-])c1ccc(C(S(=O)(=O)Cc2ccccc2)S(=O)(=O)Cc2ccccc2)cc1 | inactive

Row | SMILES | Potency
79 | COc1ccccc1CCNC(=O)C(=O)NCCC1CCCCN1S(=O)(=O)c1cccs1 (stereo unspecified) | inactive
80 | CCOC(=O)c1c(NC(=S)SC)sc(C(=O)N2CCc3ccccc3C2)c1C | inactive
81 | COC(=O)COc1cccc2c(=O)n(CC(=O)NCc3ccccc3)ccc12 | 2.31 µM (active)
82 | COc1ccc(-n2cc(CNC3CCOCC3)c(-c3cccc(F)c3)n2)cc1 | 18.4 µM (active)
83 | CN1CCN(C(=O)c2ccc(-c3cc4nc(NCc5cccnc5)n(C)c(=O)c4s3)cc2)CC1 | inactive
84 | Nc1cc(C(=O)N2CCN(c3ccccc3Cl)CC2)ccc1N1CC2CC(C1)c1cccc(=O)n1C2 (stereo unspecified) | inactive
85 | O=C1c2ccccc2-c2ccccc2NC1O (stereo unspecified) | inactive
86 | C[C@H](CO)N1C[C@H](C)[C@@H](CN(C)S(=O)(=O)c2ccc(Oc3ccccc3)cc2)OCc2cn(nn2)CCCC1=O | inactive
87 | CC(C)OC(=O)c1ccc(NCc2cc(O)ccc2O)cc1Cl | 23.1 µM (active)
88 | CCOC(=O)[C@]12CCCC=C1N(CCC1=CCCCC1)C(=O)[C@H](CC(=O)N1CCCCC1)C2 | inactive
89 | Cc1nc(N2CCN(c3ccccn3)CC2)c2c(C)c(C(=O)Nc3ccc(F)c(Cl)c3)sc2n1 | inactive
90 | CC(=O)NCC(=O)NC1CCCc2c1cnn2-c1ccccc1F (stereo unspecified) | inactive
91 | Cc1ccc(C(=O)NNC(=O)c2cccs2)cc1 | inactive
92 | CC1(Oc2ccc(Cl)cc2)CCN(Cc2csc3ccccc23)C1 (stereo unspecified) | inactive
93 | CC(=O)OC1CCC2(C)C(=CCC3C4CC(=O)N(O)C(=O)C4(C)CCC32)C1 (stereo unspecified) | 25.9 µM (active)
94 | COc1ccc(C(C(O)C(=O)c2c[nH]c3ccccc23)N2CCN(c3ccccc3)CC2)cc1 (stereo unspecified) | inactive
95 | O=S1(=O)CC(N2CCC(Cc3ccccc3)CC2)CN1Cc1ccccc1 (stereo unspecified) | inactive
96 | Cc1ccc(CNC(=O)CCNC(=O)Cn2ccc3ccccc3c2=O)cc1 | inactive
97 | c1ccc(Cn2nnc3c(NCC4CC4)ncnc32)cc1 | inactive
98 | CCCNC(=O)c1cc(C2CCCCN2S(=O)(=O)c2ccc(C#N)cc2)on1 (stereo unspecified) | inactive
99 | CCOC(=O)C1=CC[C@@H](c2ccccc2)N(S(=O)(=O)c2ccc(C)cc2)[C@H]1c1ccc(CC)cc1 | inactive
100 | CC(OC(=O)c1cccc(S(=O)(=O)N2CCOCC2)c1)C(=O)NCC1CCCCC1 (stereo unspecified) | inactive
101 | CCNC(=O)c1ccc(OCC(=O)Nc2ccc(F)cc2)c(OC)c1 | inactive
